Shown are actives, neighbours in structure and some others; about 12% of the full set was active somewhere.
Pf growth 96h = P. falciparum growth inhibition at 96 hour, primary screen for plastid delayed-death inhibitors. P. falciparum luciferase reporter growth, 96 h. Potency, µM (series often up to 28.7 µM), without a hit: at the top dose activity change, negative = inhibition, hits mostly inhibitors. 320,000 tested, 6.9% active; note: % is set by controls: 0 for no effect and ±100 for the full control effect
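96 h incubation, 37 C, 5% CO2, of luciferase-reporter P. falciparum-infected RBCs (2% hematocrit, 0.05% parasitemia final) with test compounds; endpoint luminescence.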
Pf growth 48h = P. falciparum growth inhibition at 48 hours (one generation); Potency, µM (titrated, usually from 28.7 µM), inactives show at the top dose activity change, negative = inhibition, usual class: inhibitors; P. falciparum luciferase growth in erythrocytes, 48 h; 310,000 tested, 5.9% active; note: % is set by controls: 0 for no effect and ±100 for the full control effect
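A one-generation exposure of luciferase-tagged malaria parasites in RPMI 1640/Albumax erythrocyte culture, 37 C and 5% CO2. Inhibition is inferred from decreased luminescence after adding detection reagent.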
Sm TGR inh = inhibitors of Schistosoma mansoni thioredoxin glutathione reductase. Q962Y6. purified TGR, DTNB reduction, TNB absorbance 405 nm. Potency, µM (titrated, usually from 114 µM), inactives show at the top dose activity change, negative = inhibition, hits mostly inhibitors. 360,000 tested, 3% active. AID 485364; note: % is set by controls: 0 for no effect and ±100 for the full control effect; nearly all actives have a fitted effect of over 60% in size
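First, TGR (20 nM dispensed) and NADPH were mixed with compound. Second, a 15 min room-temperature incubation followed. Third, further NADPH and then DTNB were added to start the reaction. Finally, TNB absorbance was monitored kinetically.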
SARS PLP yeast = SARS-CoV PLP inhibition in yeast; S. cerevisiae expressing SARS-CoV PLpro, growth rescue; Potency, µM (series often up to 32.9 µM), without a hit: top-dose activity, positive = growth rescue, usual class: activators; 330,000 tested, 0.19% active; AID 485353; calls by dose curve; note: 0% is about no effect; nearly all actives have a fitted effect of over 55% in size
Starred values were filed as active, the others as inactive; ? = inconclusive; . = no result given; [ ] = remark or other dose. Unless noted, calls come from the whole dose curve; as a rule, active = well fitted curve in the direction sought with a large enough effect; inconclusive = small, poorly fitted or top-dose-only effect, or another doubt; inactive = no such curve, though single readings can be large; an effect the other way counts as inactive or inconclusive. Potency is the fitted concentration of half-maximal effect.

SMILES	Pf growth 96h	Pf growth 48h	Sm TGR inh	SARS PLP yeast
C=CCN1C(=O)N(c2ccccc2)C(=O)C1CC(=O)Nc1ccc(OC)cc1 (stereo not drawn)	-4.0%	6.8%	0.0%	6.0%
O=C(NCC(=O)N(Cc1ccco1)C(C(=O)NC1CCCCC1)c1cccnc1)c1ccco1 (stereo not drawn)	51.5%	-7.5%	3.8%	-0.2%
CCCOc1ccc(C2Nc3cccc4cccc(c34)N2)cc1	?	?	14.1µM*	-4.3%
O=C(O)c1ccc(N=Nc2c(O)[nH]c3cc(Cl)ccc23)cc1	4.65µM*	?	-10.5%	-0.5%
O=C1c2ccccc2CCC12N=NCC2c1ccc(Br)cc1 (stereo not drawn)	2.33µM*	.	3.4%	-23.7%
Cc1cc(Nc2ccccc2)nn1C(=O)c1ccc(Cl)cc1	.	31.0%	21.5%	-56.5%
Cc1cccc(NC(=O)c2sc3ncnc(N(C)C4CCCCC4)c3c2C)c1C	.	.	5.7%	.
CC(=O)N[C@@H](Cc1c[nH]c2ccccc12)C(=O)OCC(=O)Nc1ccc(Cl)c(S(=O)(=O)N(C)C)c1	?	-13.4%	26.4%	-0.6%
OCCC1CN(Cc2cccc3nccnc23)CCN1C1CCCC1 (stereo not drawn)	13.1µM*	15.2%	25.4%	1.4%
Cc1ccc(C2NC(=O)c3c(sc4c3CCN(C)C4)N2)o1 (stereo not drawn)	3.7µM*	.	-16.5%[11.4 µM]	-5.8%
N#Cc1c(NC(=O)CSc2ncn[nH]2)sc2c1CCCC2	.	.	-15.7%	-0.8%
COc1ccc(N2CCN(c3nc4ccc(C)cn4c(=O)c3C=O)CC2)cc1	-0.3%	?	-33.7%	0.1%
COCC(=O)N(Cc1cc2cc(C)ccc2[nH]c1=O)c1ccc(C)c(C)c1	10.4µM*	-8.4%	-22.9%	-1.2%
Cc1c(-c2ccco2)[n+](=O)c2c(n1[O-])CCCCC2	10.4%	.	-24.7%[11.4 µM]	4.2%
CCN1CCOC(=O)C1CC(=O)Nc1ccc(C)c(Cl)c1 (stereo not drawn)	.	.	11.2µM*	.
Cc1cc(Oc2ccccc2F)nc(NCc2ccccc2)n1	34.5%	-4.2%	-31.6%	12.1%
Cc1ccc(OCC(=O)Oc2ccc(C)c(C)c2)cc1	?	14.3%	0.3%	-7.9%
CC(C)c1ccc(NC(=O)CSc2nc(=O)n(CCCN3CCOCC3)c3c2CCCC3)cc1	?	?	3.1%	.
COc1cccc(CN(C)Cc2nc(C3CC3)no2)c1	11.7µM*	75.3%	4.9%	-0.4%
O=C(C1=C[C@H](C2CCCCC2)C[C@H](OCc2ccc(CO)cc2)O1)N1CCN(Cc2ccc3c(c2)OCO3)CC1	10.4µM*	?	-4.5%	-0.6%
CCN1C(Nc2ccccc2)=NC[C@@H]1CC(C)C	30.8%	12.6%	-13.3%	8.3%
COc1ccc(S(=O)(=O)N2CCc3ccccc32)cc1C(=O)NCc1ccco1	?	13.1µM*	?	-1.9%
Cn1cccc1Cc1nnc(SCC(=O)NCc2ccccc2Cl)n1-c1ccc(F)cc1	?	.	0.0%	-1.7%
O=C(CCl)N(c1ccccc1)C1CCS(=O)(=O)C1 (stereo not drawn)	?	11.7µM*	22.4µM*	-13.9%
CN(CC(=O)Nc1cccc(F)c1)C(=O)c1ccccc1OCC(=O)Nc1cccc(C(F)(F)F)c1	?	?	-1.0%	-2.8%
SMILES	Pf growth 96h	Pf growth 48h	Sm TGR inh	SARS PLP yeast
Cc1ccc2oc(=O)c3cnn(CC(=O)NC4CCN(Cc5ccccc5)CC4)c3c2c1	2.33µM*	.	?	4.4%
Cc1cc(C(=O)COC(=O)C2=COCCO2)c(C)n1-c1ccccc1	.	.	.	-9.3%
O=C(CSc1nc2c(cnn2-c2ccc(F)cc2)c(=O)[nH]1)Nc1ccc(Br)cc1	.	.	0.3%	.
Cc1ccc(CNC(=O)C(=O)NCC(c2cccnc2)N2CCN(c3ccccc3F)CC2)cc1 (stereo not drawn)	.	.	-5.8%	.
Cc1ccc(Cl)cc1NC(=O)c1ccccc1OCC(=O)Nc1ccc(Cl)cc1	9.28µM*	?	-18.7%	22.1%
COc1cccc(NC(=O)c2cccc(N3C(=O)C4CCC(C)CC4C3=O)c2)c1 (stereo not drawn)	4.15µM*	2.33µM*	-9.6%	0.1%
CC(NC(=O)Cc1ccc(NC(=O)N2CCSc3ncccc32)cc1)c1ccccc1 (stereo not drawn)	.	.	1.6%	.
OC(C#CCN1CCOCC1)(c1ccccc1)C1CC1 (stereo not drawn)	19.8%	28.3%	50.1µM*	-1.7%
COc1ccc(C2=NN(c3ccccc3)C(=O)/C2=C\c2ccc(O)c(OC)c2)cc1	?	13.1µM*	-7.0%	-1.5%
CCCC(CCC)C(=O)Nc1cccc(-c2nc3cccnc3s2)c1	.	.	-0.2%	.
CCCN(CCC)C(=O)c1cc(S(=O)(=O)N2CCCCC2)c[nH]1	?	-1.1%	-10.3%	10.7%
CCN(CC)CCCNC(=O)/C=C/C(=O)O	3.5%	-2.1%	2.51µM*	0.2%
O=S(=O)(c1ccccc1)N1CCN(C(=S)Nc2ccc(F)cc2)CC1	?	?	-19.1%	-13.4%
COc1cc(NC(=S)Nc2cccnc2)cc(OC)c1OC	43.2%	2.1%	31.6µM*	-0.1%
COc1ccccc1N1CCN(c2nc(C)cc(C)c2C#N)CC1	8.28µM*	3.5%	-22.4%	-5.2%
C=CCn1c(NC(=O)c2ccccc2)nc2ccccc21	11.7µM*	?	0.2%	-4.0%
COc1ccc(Cl)cc1S(=O)(=O)Nc1ccc2c(c1)n(C)c(=O)n2C	20.2%	-24.0%	-5.3%	3.0%
CC(C)C12CN3CC(C(C)C)(CN(C1)C3c1ccc([N+](=O)[O-])o1)C2=O (stereo not drawn)	27.8%	2.08µM*	-4.0%	-3.9%
COC(=O)c1scc(C)c1NC(=O)Nc1ccccc1	30.4%	-4.4%	5.3%	-0.9%
Clc1ccc(-c2c[n+]3c(n2-c2ccccc2)SCC3)cc1	0.165µM*	1.17µM*	8.3%	0.3%
C=CCn1c(O)c(N=NC(=S)Nc2cccc(OC)c2)c2ccccc21	?	3.7µM*	-13.7%	19.7%
Cc1ccc(N=Cc2nc(-c3ccco3)oc2O)cc1	4.0%	11.2%	-14.3%	-2.9%
Cc1cc(S(=O)(=O)Nc2cc3c(cc2NCc2ccccc2)n(C)c(=O)n3C)ccc1F	.	.	-7.4%	.
